# Assay outcomes as filed in PubChem.
# ROS inducer = ROS inducers in U2OS cancer cells, primary screen, cell-based, H2DCF-DA fluorescence; U2OS ROS induction; ROS induction (% of piperlongumine), % at 10 µM; hit rate 2% among 46,000; in the data active = ROS induction above about 79%, passing the limit was not always enough
# A number is an active result; - = inactive. The entries come from a sample that favours hits as a whole.
SMILES,ROS inducer
COc1cc2c(cc1OC)CN(C(=O)[C@H]1[C@@H]3C(=O)O[C@@H](c4ccccc4)[C@@H](c4ccccc4)N3[C@@H](c3ccccc3OCCO)[C@]13C(=O)Nc1ccc(C#CC4=CCCCC4)cc13)CC2,87
C[C@@H]1CN([C@@H](C)CO)C(=O)c2cccc(NC(=O)C3CCOCC3)c2O[C@@H]1CN(C)Cc1ccc(C(=O)Nc2ccccc2N)cc1,-
N#Cc1c(C(F)(F)F)cc(-c2cccs2)nc1SCC(=O)Nc1sc2c(c1C#N)CCC2,-
Cc1cc(C)c(OCC(=O)Nc2cccc(NC(=O)c3ccco3)c2)c(Br)c1,175.9
COC(=O)N(C)C[C@@H]1OCc2cn(nn2)CCCC(=O)N([C@@H](C)CO)C[C@@H]1C,-
Cc1noc(C)c1S(=O)(=O)Nc1ccc2c(c1)C(=O)N([C@@H](C)CO)C[C@@H](C)[C@H](CN(C)CC1CCCCC1)O2,-
COc1ccc(CN(C)C[C@H]2OCCCC[C@@H](C)Oc3ccc(NS(=O)(=O)c4ccc(F)cc4)cc3C(=O)N([C@H](C)CO)C[C@@H]2C)cc1,-
C[C@@H]1CN([C@@H](C)CO)C(=O)Cc2cc(NS(=O)(=O)c3cn(C)cn3)ccc2O[C@@H]1CN(C)S(=O)(=O)c1ccccc1,-
CCOc1cccc(/C=N/NC(=O)CCCCCCC(=O)Nc2ccccc2O)c1OCC,-
Cc1noc(C)c1S(=O)(=O)Nc1ccc2c(c1)C(=O)N([C@H](C)CO)C[C@H](C)[C@H](CN(C)Cc1ccc(C(=O)Nc3ccccc3N)cc1)OCCCC[C@@H](C)O2,-
CC(C)(Oc1ccc(Br)cc1)C(=O)O,-
Cc1noc(C)c1NC(=O)N(C)C[C@@H]1Oc2ccc(NS(=O)(=O)c3c(C)noc3C)cc2C(=O)N([C@@H](C)CO)C[C@@H]1C,-
COC(=O)c1cc2sccc2n1CC(=O)Nc1ccc(C(C)C)cc1,-
O=C1O[C@H](c2ccccc2)[C@H](c2ccccc2)N2[C@H]1[C@@H](C(=O)N1CCCCCCC1)[C@]1(C(=O)Nc3ccccc31)[C@H]2c1ccccc1OCCO,-
C[C@@H]1CN([C@@H](C)CO)C(=O)c2cc(NC(=O)C3CC3)ccc2O[C@@H]1CN(C)C(=O)Nc1ccc(C(F)(F)F)cc1,80.4
CCOC(=O)c1cnn(CCOC(=O)c2ccccc2F)c1NC(=O)c1ccccc1F,-
C[C@@H]1CN([C@@H](C)CO)C(=O)c2cc(NC(=O)C3CC3)ccc2O[C@H]1CN(C)C(=O)Nc1ccc(C(F)(F)F)cc1,-
COc1ccc(-c2cc(C(F)F)n3ncc(C(=O)Nc4cccc(NC(C)=O)c4)c3n2)cc1,155
O=C(NO)c1cccc(C(=O)N/N=C/c2cn(Cc3ccccc3)c3ccccc23)c1,-
COc1ccc(S(=O)(=O)N(C)C[C@H]2Oc3c(NC(=O)C4CC4)cccc3C(=O)N([C@H](C)CO)C[C@H]2C)cc1,-
Cc1noc(C)c1NC(=O)Nc1ccc2c(c1)C(=O)N([C@H](C)CO)C[C@@H](C)[C@H](CN(C)C(=O)Nc1c(C)noc1C)O2,104.8
CCNc1nc(NC(C)(C)C)nc(N(C#N)CC(=O)OC)n1,-
C[C@@H]1CN([C@H](C)CO)C(=O)c2cc(N(C)C)ccc2O[C@@H]1CN(C)Cc1ccc2c(c1)OCO2,-
Cc1noc(C)c1NC(=O)Nc1ccc2c(c1)C(=O)N([C@@H](C)CO)C[C@H](C)[C@H](CN(C)C(=O)Nc1c(C)noc1C)O2,-
CCc1cccc(OCC(=O)Nc2sc3c(c2C(N)=O)CCCC3)c1,-
CC1(C)OC[C@@H]([C@H](O)P(=O)(c2ccccc2)c2ccccc2)O1,-
O=C(c1ccccc1)N1Cc2ccccc2C[C@@]2(N=C(c3ccc(OCCCO)cc3)O[C@H]2c2ccccc2)C1=O,-
COCCOC(=O)N1C(=O)[C@@]2(c3cc(C#Cc4ccc(OC)cc4)ccc31)[C@H](C(N)=O)[C@H]1C(=O)O[C@H](c3ccccc3)[C@H](c3ccccc3)N1[C@@H]2c1ccccc1OCCO,-
Cn1c(SCCCN2C(=O)c3cccc4cccc(c34)C2=O)nnc1-c1cccs1,-
CCOC(=O)CSc1nc2ccc(Br)cc2c2nc3ccccc3n12,-
